Each structure is given as a SMILES string. Several values for one entry are separate records, joined by “and”; a condition that tells them apart may be missing. Equal values may be shown once. Compounds without any hit were thinned out: in the full panel of roughly 79,000, 15% have a hit. Unmarked numbers belong to inactive results. Activity calls are given as the source filed them. Cut-off read from the data, not from the text of the source: active = growth inhibition above about 70%; inactive = the rest.

A short description of experiment [1]: NCI Yeast Anticancer Drug Screen. Data for the rad50 strain (AID 155).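 Note: 0% = growth of vehicle-only cultures of the same strain.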 Particulars: S. cerevisiae rad50 strain growth inhibition, active compounds read high; at 50.0 µM unless noted. Put shortly: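 Yeast carrying a defined DNA repair defect were exposed to test compounds, and growth was compared with vehicle-treated controls to give percent inhibition.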
Experiment [2] in a line: NCI Yeast Anticancer Drug Screen. Data for the mec2-1 strain (AID 157). To be noted: S. cerevisiae mec2-1 strain, active compounds read high; at 50.0 µM unless noted. Put shortly:
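Test agents were screened against the mec2-1 yeast strain, with defined DNA repair or cell cycle alteration. Growth was scored as inhibition against vehicle-only controls.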

The nature of experiment [3]: NCI Yeast Anticancer Drug Screen. Data for the sgs1 mgt1 strain (AID 161).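 Note: 0% = growth of cultures given vehicle only.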 Particulars: S. cerevisiae sgs1 mgt1 strain, active compounds read high; at 50.0 µM unless noted. Put shortly: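 Mutant yeast exposed to compound; growth scored against vehicle-only wells.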
Experiment [4] in a line: NCI Yeast Anticancer Drug Screen. Data for the cln2 rad14 strain (AID 165).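 Note: 0% = growth equal to vehicle treated cultures.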 Particulars: S. cerevisiae cln2 rad14 strain, active compounds read high; at 50.0 µM unless noted. Put shortly:
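Growth of compound-exposed yeast (cln2 rad14 genotype) measured and expressed as inhibition relative to vehicle.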

Experiment [5] in a line: NCI Yeast Anticancer Drug Screen. Data for the bub3 strain (AID 167). Particulars: S. cerevisiae bub3 mutant strain, active compounds read high; at 50.0 µM unless noted. Put shortly: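 Compounds were applied to a genetically altered yeast strain carrying a cell-cycle control defect. Growth inhibition was scored against vehicle-treated controls.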
Experiment [6] in a line: NCI Yeast Anticancer Drug Screen. Data for the mlh1 rad18 strain (AID 175). To be noted: S. cerevisiae mlh1 rad18 strain growth inhibition, active compounds read high; at 50.0 µM unless noted. Put shortly:
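In this whole-cell yeast screen, a strain with altered DNA damage repair is challenged with compound, and its growth is measured against matched vehicle-treated controls.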

On to `CCCCCCCCCCCC(=O)NC(=S)Nc1cccc(O)c1`, for which the growth inhibition is 84.3% (active) in experiment [1]; 63.8% in experiment [2]; 74.4% (active) in experiment [3]; 90.3% (active) in experiment [4]; 93% (active) in experiment [5]; 81.4% (active) in experiment [6].
As for `COCCN=Cc1ccc(N(C)C)cc1`, the growth inhibition in experiment [1] is 4.35%; in experiment [2], -4.8%; in experiment [3], -3.05%; in experiment [4], -26.4%; in experiment [5] it was 7.45%; in experiment [6] it was 3.7%.
As to `CCOC(=O)C(=O)Nc1c(C)cccc1C(C)(C)C`, the growth inhibition is -22.1% in experiment [1]; -30.4% in experiment [2]; -4.35% in experiment [3]; 3.55% in experiment [4]; -16.8% in experiment [5]; -7.05% in experiment [6].
`CNCCCn1c2ccccc2c2c3c(c(-c4ccsc4)cc21)C(=O)NC3=O`: the growth inhibition in experiment [1] is -1.75%; in experiment [2] it was -8.7%; in experiment [3], -19.9%; in experiment [4], -4.3%; in experiment [5] it was -7.8%; in experiment [6], -40.5%.
In the case of `CC(O)C(O)C(O)C(O)c1nc2ccccc2[nH]1` (stereo not given), the growth inhibition is -18.4% in experiment [1]; -3.35% in experiment [2]; -20.6% in experiment [3]; -37% in experiment [4]; 4.35% in experiment [5]; 9.9% in experiment [6].
For `O=C1OC(c2ccccc2)=C2CCC3CCCCN1C23` (stereo not given), the growth inhibition in experiment [1] is -2.15%; in experiment [2], -29.7%; in experiment [3] it was 12.8%; in experiment [4], 23.4%; in experiment [5] it was 34.6%; in experiment [6], 9.25%.
For the compound `C=C1CC(COc2ccc3c(C)c(C)c(=O)oc3c2C)(c2ccccc2)OC1=O` (stereo not given), the growth inhibition is 8.85% in experiment [1]; -3.75% in experiment [2]; 23.9% in experiment [3]; 4.85% in experiment [4]; 6.7% in experiment [5]; 21.4% in experiment [6].
Regarding `COc1cc(/C=C/C(=O)c2sc(Nc3ccccc3)nc2C)ccc1O`, the growth inhibition in experiment [1] is 27.8%; in experiment [2], 2.8%; in experiment [3] it was 13.2%; in experiment [4], 0.85%; in experiment [5], 19%; in experiment [6], 28%.
For `Cc1ccc(Nc2cc(C(=O)O)c(Nc3ccc(C)cc3)cc2C(=O)O)cc1`, the growth inhibition in experiment [1] was 0.7%; in experiment [2] it was -10.6%; in experiment [3] it was 12.3%; in experiment [4], 33.4%; in experiment [5] it was 7.85%; in experiment [6] it was 6.9%.
Regarding `O=C(Cc1ccccc1)N/N=C(/c1nc2ccc([N+](=O)[O-])cc2[nH]c1=O)C(O)c1ccccc1Cl` (stereo not given), the growth inhibition in experiment [1] was 0.8%; in experiment [2], 2.6%; in experiment [3] it was 6.8%; in experiment [4], 2.2%; in experiment [5], 5.7%; in experiment [6], 16.1%.
For `Cc1ccc(C2=Nc3ccccc3NC(=O)C2)cc1`, the growth inhibition in experiment [1] was -2.6%; in experiment [2], -20.1%; in experiment [3], -12.6%; in experiment [4], 22.2%; in experiment [5], -7.35%; in experiment [6], -17.9%.
For the compound `Cc1ccc(/C=C2\NC(=S)NC2=O)cc1`, the growth inhibition in experiment [1] was -0.15%; in experiment [2], -18.9%; in experiment [3], -1.9%; in experiment [4] it was -21.4%; in experiment [5], -23.4%; in experiment [6], -41.4%.
For the compound `COc1ccc2c(c1)[n+](=O)c(C(=O)C/C(=N\NC(=O)C[N+](C)(C)C)C(=O)Nc1cc(Cl)ccc1Cl)c(C)n2O`, the growth inhibition in experiment [1] was -27.9%; in experiment [2], -12.7%; in experiment [3] it was -43.6%; in experiment [4], 9.3%; in experiment [5], -23.1%; in experiment [6], -23.4%.
`CCCN(CCC)CC(O)CNc1cc(OC)cc2cccnc12` (stereo not given): the growth inhibition in experiment [1] was 9.75%; in experiment [2], -16.2%; in experiment [3], 6.7%; in experiment [4], -35.7%; in experiment [5] it was 19.9%; in experiment [6], 5.7%.
As for `O=[N+]([O-])c1ccc(NN=C2CCCCC2)c([N+](=O)[O-])c1`, the growth inhibition in experiment [1] is 9.1%; in experiment [2], -18.2%; in experiment [3], 1.8%; in experiment [4], -39.6%; in experiment [5], 2.7%; in experiment [6], 30.6%.
Regarding `O=C(O)C1C2OC3C(OC(=O)C31)C2Br` (stereo not given), the growth inhibition in experiment [1] was -9.6% and 3.1%; in experiment [2], 6.75% and -15.9%; in experiment [3], -8.9% and 2.25%; in experiment [4], 6.4% and -34.2%; in experiment [5], -2.35% and 1.3%; in experiment [6], -4.65% and 25.3%.
Regarding `C/C(CC(=O)Nc1ccc(Cc2ccc(Br)cc2)cc1)=N/Nc1ccc([N+](=O)[O-])cc1[N+](=O)[O-]`, the growth inhibition in experiment [1] was 25.1%; in experiment [2], 12.6%; in experiment [3] it was 31.3%; in experiment [4] it was 16.5%; in experiment [5], 4.1%; in experiment [6], 24.7%.
On to `NNC(=O)Cc1cccnc1`, for which the growth inhibition was -3.6% in experiment [1]; -0.75% in experiment [2]; -26.1% in experiment [3]; -8% in experiment [4]; -33% in experiment [5]; 9.55% in experiment [6].
As to `Cc1ccc(S(=O)(=O)OCC2C3C=CC(C4C=CC43)C2COS(=O)(=O)c2ccc(C)cc2)cc1` (stereo not given), the growth inhibition in experiment [1] was -4.25%; in experiment [2] it was -0.65%; in experiment [3], -10%; in experiment [4] it was -25.3%; in experiment [5], 11.8%; in experiment [6], -0.4%.
As for `CC12C(=O)C(C(c3ccccc3)=C1c1ccccc1)C1C(=O)OC(=O)C12` (stereo not given), the growth inhibition was -6.8% in experiment [1]; 2.8% in experiment [2]; -0.15% in experiment [3]; -1.6% in experiment [4]; -11.9% in experiment [5]; -6.65% in experiment [6].

The values are drawn from PubChem BioAssay (NCI).
